# Screens: PubChem BioAssay, National Center for Advancing Translational Sciences (NCATS)
# Tb PYK inh: inhibitors of Trypanosoma brucei pyruvate kinase; Q57TT1; TbPYK enzyme, Kinase-Glo Plus ATP luminescence, 45 min; Potency, µM (highest dose often 76.8 µM), for the others: top-dose activity, negative = inhibition, most hits filed as inhibitors; 410,000 tested, 0.12% active; AID 624173; also: % is scaled to controls: 0 for no effect and ±100 for the full control effect; nearly all actives have a fitted effect of over 50% in size
#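 Glycolytic pyruvate kinase of T. brucei was incubated with substrate, test compound and 130 uM ADP for 45 minutes at room temperature. Luminescent Kinase-Glo Plus signal was measured after 10 minutes.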
# Sm TGR block: blocks Schistosoma mansoni thioredoxin glutathione reductase | Q962Y6 | purified TGR, DTNB reduction, TNB absorbance 405 nm | Potency, µM (doses to about 114 µM), for inactives: at the top dose activity change, negative = inhibition, actives largely listed as inhibitors | 360,000 tested, 3% active | AID 485364; also: % is scaled to controls: 0 for no effect and ±100 for the full control effect; nearly all actives have a fitted effect of over 60% in size
#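 First, TGR (20 nM dispensed) and NADPH were mixed with compound. Second, a 15 min room-temperature incubation followed. Third, further NADPH and then DTNB were added to start the reaction. Finally, TNB absorbance was monitored kinetically.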
# SARS PLP yeast: inhibitors of SARS-CoV papain-like protease in yeast. S. cerevisiae expressing SARS-CoV PLpro, growth rescue. Potency, µM (doses to about 32.9 µM), without a hit: at the highest dose activity, positive = growth rescue, hits mostly activators. 330,000 tested, 0.19% active. AID 485353; calls by dose curve; also: 0% is about no effect; nearly all actives have a fitted effect of over 55% in size
# AmpC no deterg: blocks E. coli AmpC beta-lactamase in detergent-free assay | P00811 | AmpC nitrocefin hydrolysis, absorbance 480 nm, 0.0001% Triton | Potency, µM (titrated, usually from 57.1 µM), for inactives: at the highest dose activity change, negative = inhibition, hits mostly inhibitors | 330,000 tested, 0.52% active;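 also: plate controls were no compound for no effect and no enzyme for full effect; nearly all actives have a fitted effect of over 20% in size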
# Target sequence (P00811 whole entry, looked up): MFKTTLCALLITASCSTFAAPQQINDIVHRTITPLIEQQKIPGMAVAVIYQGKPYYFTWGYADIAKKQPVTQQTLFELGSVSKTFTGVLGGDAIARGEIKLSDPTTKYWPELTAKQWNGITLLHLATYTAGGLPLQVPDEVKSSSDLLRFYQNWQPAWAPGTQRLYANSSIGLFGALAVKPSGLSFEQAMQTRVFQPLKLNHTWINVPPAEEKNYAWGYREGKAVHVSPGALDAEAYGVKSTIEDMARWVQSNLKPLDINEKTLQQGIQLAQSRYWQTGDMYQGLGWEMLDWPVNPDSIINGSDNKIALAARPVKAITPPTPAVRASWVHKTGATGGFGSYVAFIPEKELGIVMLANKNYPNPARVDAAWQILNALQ
#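 AmpC (5.3 nM in the dispensed reagent) in 20 mM phosphate pH 7.0 with 0.01% (detergent screen) or 0.0001% Triton X-100 was preincubated with compounds for 15 min at room temperature. Nitrocefin was then added from an 800 uM solution, and hydrolysis was followed at 480 nm.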
# AmpC detergent: blocks E. coli AmpC beta-lactamase in detergent assay. P00811. AmpC hydrolysis of nitrocefin, absorbance 480 nm, 0.01% Triton. Potency, µM (top dose mostly 114 µM), inactives show at the top dose activity change, negative = inhibition, usual class: inhibitors. 370,000 tested, 0.041% active. AID 485294;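 also: 0% = no-compound wells and -100% = no-enzyme wells; nearly all actives have a fitted effect of over 25% in size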
#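 20 mM phosphate pH 7.0 + 0.01% (detergent screen) or 0.0001% Triton X-100; 5.3 nM AmpC reagent; cpd preinc 15 min RT; nitrocefin (800 uM stock) to start; A480 q20 s × 4 min; Activity was normalised to no-enzyme and no-compound control wells.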
# RE007 growth inh: less growth of the S. pombe RE007 Vpr strain; S. pombe RE007 Vpr strain, BacTiter-Glo ATP luminescence, 24 h; Potency, µM (titrated, usually from 92.2 µM), for inactives: at the highest dose activity change, negative = less growth, usual class: inhibitors; 360,000 tested, 0.21% active; AID 651644; active = well fitted falling curve with a large enough effect; inconclusive = small, poorly fitted or top-dose-only effect; inactive = no such curve, though single readings can be large or run the other way; also: % is scaled to controls: 0 for no effect and ±100 for the full control effect; nearly all actives have a fitted effect of over 50% in size
#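 Fission yeast strain RE007, carrying one chromosomally integrated HIV-1 vpr copy, was seeded at OD 0.01 in PMG+AL medium with 23 nL pinned compound. After 24 h at 30 °C and 99% humidity, viability was read by BacTiter-Glo luminescence.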
# * marks the source's active call; other numbers are inactive results; u = inconclusive; x = not tested or not shown. Rows were chosen to be rich in hits. Some 3.3% of all compounds tested hit in one or more screens of this group. Unless noted, calls follow the shape of the dose curve; as a rule, active = well fitted curve in the direction sought with a large enough effect; inconclusive = small, poorly fitted or top-dose-only effect, or another doubt; inactive = no such curve, though single readings can be large; an effect the other way counts as inactive or inconclusive. Potency is read from the fitted curve at half-maximal effect.
SMILES,Tb PYK inh,Sm TGR block,SARS PLP yeast,AmpC no deterg,AmpC detergent,RE007 growth inh
COc1ccc(F)cc1S(=O)(=O)Nc1ccc2c(c1)CCCN2C(=O)c1cccs1,2%,-2%,x,x,12%,x
Cc1ccc(Cl)cc1N1CCN(C(=O)c2cc(S(=O)(=O)N3CCCCCC3)cn2C)CC1,-7%,2%,x,x,0%,x
Cc1cccc(-c2n[nH]c(=S)n2Cc2ccccc2)c1,u,-23%,8.9µM*,-7%,-1%,7%
CC(=O)NC(N(C#N)c1nc(Cl)nc(N(C)C)n1)C(Cl)(Cl)Cl (stereo not given),0%,40µM*,0%,-10%,-1%,12%
COc1cccc(-n2c(-c3ccco3)nc3c(cnn3-c3ccc(C)cc3)c2=O)c1,2%,-10%,x,x,-4%,x
COC(=O)CSc1nnc(CSc2nc(C)cc(C)n2)n1Cc1ccco1,1%,40µM*,12%,22%,-1%,3%
CC1(C)Cc2c(C#N)c(NCCO)nc(-c3ccco3)c2CO1,-8%,3.5µM*,1%,20%,5%,-13%
Cc1ccc(S(=O)(=O)c2nc(-c3cccc(Br)c3)oc2N2CCCCCC2)cc1,3%,1%,x,x,27%,x
Cc1cc(C)n(C(=O)c2c([N+](=O)[O-])c(C)nn2C)n1,-2%,10%,5%,-8%,-4%,0%
O=S(=O)(c1ccc2nc(-c3ccco3)c(-c3ccco3)nc2c1)N1CCOCC1,16µM*,1.6µM*,8%,65%,-19%,0%
Cc1cccc(NC(=O)N2CCc3c(sc4c3CCCC4)C2c2ccc(F)cc2)c1 (stereo not given),1%,0%,x,x,2%,x
CCN1c2ccccc2N(C)C1(C)c1ccccc1 (stereo not given),u,35µM*,-23%,33%,u,u
COc1cc(C(=O)OCc2cc(=O)n3nc(C4CCCCC4)sc3n2)cc(OC)c1OC,2%,-12%,x,x,-9%,x
O=C(Cn1ncc2c(=O)oc3ccccc3c21)N1CCN(c2ccc(Cl)cc2)CC1,-5%,-6%,x,x,-5%,x
CC1(C)CC(=O)C(C=NCCN2CCN(C(=O)CCl)CC2)=C(O)C1,1%,18µM*,-4%,-1%,0%,-3%
Cc1ccccc1-c1noc(-c2ccc(N3CCCC3)c([N+](=O)[O-])c2)n1,3%,-1%,x,x,20%,x
O=C(COc1ccc(Br)cc1Br)Nc1ccc(S(=O)(=O)Nc2ncccn2)cc1,1%,2%,x,x,1%,x
O=C(CN1C(=O)c2ccccc2C1=O)Nc1sc2c(c1C(=O)NCC1CCCO1)CCC2 (stereo not given),5%,79µM*,7%,-20%,4%,-22%
Cc1oc(-c2ccccc2Cl)nc1CS(=O)CC(=O)NCc1cccs1 (stereo not given),-2%,-22%,2%,22%,u,5%
CC1N=C2c3ccccc3N=C(SCC(=O)NCc3ccc(Cl)cc3)N2C1=O (stereo not given),0%,11%,x,x,15%,x
Cc1ccc(C(=O)c2oc3ccccc3c2NC(=O)COc2ccc(C(C)(C)C)cc2)cc1,-7%,5%,x,x,23%,x
O=C(COc1ccccc1)N/N=C/c1sc(=O)n(Cc2cccc(C(=O)O)c2)c1Cl,-11%,35µM*,7%,-33%,0%,6%
COCCNC(=S)N/N=C/c1ccc(-c2ccc([N+](=O)[O-])cc2)o1,1%,u,-1%,-29%,4%,0%
O=C(O)C12CC3CC(C1)CC(n1ncc(NCc4ccco4)c(Cl)c1=O)(C3)C2,-4%,2.8µM*,1%,-17%,6%,-17%
O=C(O)/C(=C\c1ccc(-c2ccc(F)cc2)o1)c1ccccc1,-13%,18µM*,-7%,-38%,-11%,1%
Cc1c(CNCCc2ccc(S(N)(=O)=O)cc2)c(C(=O)O)c(C)n1Cc1ccc(Cl)cc1,-5%,-12%,x,x,2%,x
